Sampled rows, rich in hits. Any-hit rate of the full collection: about 11%.
Coupling enz: counter-screen for Giardia aldolase inhibitors: coupling enzyme system. coupling enzyme system counterscreen, AmpLite Red fluorescence. activity change, negative = inhibition, % at 58.2 µM, hits read low. 290,000 compounds, 0.67% hits; in the data active = activity change below about -30%
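Activity here indicates interference with the coupling reaction, not aldolase inhibition. Compounds at 57.5 uM final met coupling enzymes for 10 min at RT; substrate and AmpLite Red detection followed, with a 525/598 nm fluorescence read after 20 min.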
Tau ThT inhib: blocks human tau fibril formation measured by thioflavin T; recombinant tau K18 P301L, heparin-induced fibrillization, ThT fluorescence; Potency, µM (doses to about 57.4 µM), usual class: inhibitors; 270,000 compounds, 2.1% hits; AID 1460; also: nearly all actives have a fitted effect of over 55% in size
Target sequence (P10636 561-689 P618L limits assumed): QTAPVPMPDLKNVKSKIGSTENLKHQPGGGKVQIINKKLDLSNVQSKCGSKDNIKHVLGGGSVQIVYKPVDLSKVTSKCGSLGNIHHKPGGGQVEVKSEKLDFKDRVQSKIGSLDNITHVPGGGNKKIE
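Heparin-induced (20 uM) aggregation of recombinant human K18 P301L tau, 15 uM unlabeled with 0.24 uM labeled, pH 7 acetate buffer, 6 hr at 37 C with compound. Fibrils quantified by 30 uM ThT fluorescence after 1 hr ambient incubation.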
Tau fibril FP: blocks human tau fibril formation measured by polarization; K18 P301L tau heparin fibrillization, Alexa594 FP, 6 h; P10636; AID 1468; 280,000 compounds, 0.39% hits; Potency, µM (series often up to 57.7 µM), usual class: inhibitors; also: nearly all actives have a fitted effect of over 55% in size
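Compound effects on tau fibrillization are measured by Alexa 594 fluorescence polarization (ex 555, em 632 nm). K18 P301L tau is used at 15 uM with 0.24 uM labeled tracer, and 20 uM heparin induces aggregation over 6 hr at 37 C.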
Sfp inh: blocks B. subtilis Sfp PPTase activity; Biochemical Sfp PPTase activity, qHTS; Potency, µM, most hits filed as inhibitors; AID 1490; 310,000 compounds, 3.5% hits; Q9F4F7;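 also: the enzyme is Sfp with the accession as filed and its product quenches rhodamine fluorescence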
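Fluorescence-quenching assay: 15 nM Sfp-PPTase preincubated 15 min at room temperature with compound, then 5 uM rhodamine-CoA and 12.5 uM BHQ-2-labelled YbbR peptide added. Fluorescence (ex 525/em 598 nm) read at start and after 30 min; difference gives rate.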
G9a block: inhibitors of human histone lysine methyltransferase G9a. 350,000 compounds, 8.8% hits. Potency, µM (top dose mostly 102 µM), hits mostly inhibitors. AID 504332. Q96KQ7. G9a H3K9 monomethylation, AlphaScreen, 2 h; also: nearly all actives have a fitted effect of over 75% in size
Target sequence (Q96KQ7 913-1193 limits assumed): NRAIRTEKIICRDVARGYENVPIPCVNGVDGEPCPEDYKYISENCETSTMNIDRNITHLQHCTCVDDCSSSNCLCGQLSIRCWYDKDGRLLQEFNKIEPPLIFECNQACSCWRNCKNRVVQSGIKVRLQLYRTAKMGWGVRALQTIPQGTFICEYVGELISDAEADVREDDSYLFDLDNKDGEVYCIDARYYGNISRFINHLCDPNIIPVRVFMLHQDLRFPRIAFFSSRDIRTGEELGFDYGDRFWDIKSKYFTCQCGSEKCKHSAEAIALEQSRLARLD
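Chemiluminescent proximity detection of H3K9 monomethylation, read after 10 min bead incubation in the dark. Reaction: 20 nM G9a, 500 nM biotin-H3K9 peptide, 20 uM SAM cofactor, 2 h, room temperature, following 15 min enzyme-compound preincubation.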
Tau fluor cs: counter-screen for tau fibril formation inhibitors. AID 1463. 280,000 compounds, 0.93% hits. tau K18 P301L (four-repeat tau fragment) Alexa594 fluorescence, heparin fibrillization. Potency, µM (highest dose often 57.7 µM); also: nearly all actives have a fitted effect of over 55% in size
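Human K18 P301L tau (15 uM unlabeled plus 0.24 uM Alexa 594-labeled, final) in 100 mM sodium acetate pH 7 was mixed with compound and 20 uM heparin and incubated 6 hr at 37 C.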
Hits are given with their value; . = inactive; ? = inconclusive; / = no result given; [ ] = remark or other dose. Unless noted, calls follow the shape of the dose curve; as a rule, active = well fitted curve in the direction sought with a large enough effect; inconclusive = small, poorly fitted or top-dose-only effect, or another doubt; inactive = no such curve, though single readings can be large; an effect the other way counts as inactive or inconclusive.

SMILES	Coupling enz	Tau ThT inhib	Tau fibril FP	Sfp inh	G9a block	Tau fluor cs
COc1ccc(CNC(=O)Nc2ccc([N+](=O)[O-])cc2)cc1	.	/	/	.	/	/
CC(C)=CCC/C(C)=C/C=C/C1=CC2(C)CC1(C)C(/C=C(\C)CCC=C(C)C)CC2=O (stereo not given)	.	.[11.5 µM]	.[11.6 µM]	.	/	.[11.6 µM]
Cc1cc(C)c(/C=C(\C#N)C(N)=S)c(C)c1	.	.	.	.	45µM	.
Nc1nc(SCc2ccccc2Cl)ns1	.	.	.	.	?	.
CC(=O)NN1C(=O)/C(=C/c2ccc(Br)o2)SC1=S	.	16µM	?	56µM	50µM	?
Cc1cccc(C)c1NC(=O)CNC(=O)c1ccc(N2CCCC2)c([N+](=O)[O-])c1	/	/	/	/	.[2.33 µM]	/
C=Cc1ccc(N=Cc2c(O)ccc3ccccc23)cc1	-30.3	/	/	.	1.58µM	/
c1ccc2c(c1)OCC(c1nnc3sc(-c4ccc5c(c4)OCO5)nn13)O2 (stereo not given)	.	?	.	25.1µM	5.01µM	.
O=C(CSc1ccsc1[N+](=O)[O-])N1CCN(c2ccc(Cl)cc2)CC1	.	?	?	.	50µM	.
CN(C)c1ccc(NC(=O)Cn2c(SCc3ccccc3F)nc3cccnc32)cc1	/	.	.	/	3.2µM	?
NS(=O)(=O)c1ccc(-c2ccc(/C=N/Nc3ccc(C(=O)O)cc3)o2)cc1	.	/	.	50µM	/	?
CCN1/C(=C\C=C2\C(=O)N(c3ccccc3)C(=S)N2C)Sc2ccccc21	.	.	.	?	?	.
COc1cc2c(C)c3c4c(cc(OC)c(OC)c4c2cc1OC)CCN3C	.	?	?	.	/	10µM[quencher]
CCN(C(=O)COc1cccc2cccnc12)C1CCS(=O)(=O)C1 (stereo not given)	.	25µM	?	.	?	.
COC(=O)C1SCC2C(=O)N(Cc3ccc(Cl)c(Cl)c3)CC(=O)N21 (stereo not given)	.	.	.	.	.	.
Cc1csc(NC(=O)Cc2coc3cc(C)c(C(C)C)cc23)n1	.	.	?	.	45µM	?
O=C(Nc1nc2cc3c(cc2s1)OCCO3)C1=COCCO1	.	?	.	.	.	.
N#Cc1c(NC(=O)CSc2nnc(-c3ccncc3)n2CC2CCCO2)sc2c1CCCC2 (stereo not given)	.	.	.	.	?	.
CN(C)c1ncc2nc(-c3ccc(F)cc3)c(=O)n(C[C@H]3CCCO3)c2n1	.	/	/	.	.[0.501 µM]	/
CCCCc1cc(=O)oc2cc(OCc3nn[nH]n3)ccc12	.	.	.	.	56µM	.
COc1ccc(-c2cn3cccnc3n2)cc1NC(=O)Cc1ccccc1	/	.	.	/	.	.
Cc1ccc(S(=O)(=O)Nc2ccc(N=Nc3ccc(O)cc3)cc2)cc1	.	14.1µM	?	.	.	17.8µM[quencher]
CCc1cc(C(=O)NCC(c2cccs2)N2CCOCC2)sc1C (stereo not given)	/	/	/	/	.	/
Cc1cc2ccccc2n1-c1ccc(C(=O)N2CCCCC2)s1	/	?	.	/	.	.
Cc1ccc(-c2n[nH]c(=S)n2/N=C/c2ccncc2)cc1	.	.	.	.	1.6µM	.
SMILES	Coupling enz	Tau ThT inhib	Tau fibril FP	Sfp inh	G9a block	Tau fluor cs
Cc1cccc(Oc2nc3c(c(=O)n(C)c(=O)n3C)n2C)c1C	/	.	.	/	.	.
COc1ccc(-c2cc(C(=O)OCC(=O)c3c(N)n(C)c(=O)n(C)c3=O)c3ccccc3n2)cc1	.	.	?	.	.	.
NC(=O)N/N=C1\c2ccccc2-c2c(C(N)=O)cccc21	.	/	/	.	.	/
COc1ccccc1C(=O)NC(=S)Nc1ccc(S(=O)(=O)N2CCN(C)CC2)cc1	.	.	.	?	50.1µM	.
COc1ccc(NC(=S)Nc2ccccn2)cc1	.	/	.	.	39.8µM	.
CCN(CC)CCN1C(=O)C(=O)/C(=C(/O)c2ccc(F)cc2)C1c1cccnc1 (stereo not given)	.	.	?	.	25µM	.
C[C@@H](O)C1NC(=O)[C@H](CCCCN)NC(=O)c2cc([N+](=O)[O-])cc(F)c2NCCCC[C@@H](C(N)=O)NC1=O (stereo not given in full)	.	.	.	.	?	.
O=C(NCc1ccc(F)cc1)c1ccc(N2CCc3ccccc32)c([N+](=O)[O-])c1	.	?	?	.	25µM	?
N[C@H](C(=O)O)[C@@H]1C[C@@H]1C(=O)O	.	.	.	.	/	.
CN1CCN(c2ccc(S(=O)(=O)N3CCCCC3)cc2NC(=O)Cc2ccc(Cl)cc2)CC1	.	.	.	.	?	.
COc1cc(C(=O)CCN2CCC(c3ccccc3)C2)cc(OC)c1OC (stereo not given)	.	.	.	.	3.5µM	.
CC(Sc1ccc([N+](=O)[O-])cn1)C(=O)Nc1nccs1 (stereo not given)	.	/	/	.	7.9µM	/
O=C(CNC1CCCC1)Nc1cc(Cl)ccc1[N+](=O)[O-]	.	.	.	56µM	45µM	.
Cc1ccc(-n2c(C(C)n3nc(C)c([N+](=O)[O-])c3C)n[nH]c2=S)cc1 (stereo not given)	.	.	.	.	4µM	.
COc1cc2[nH]c(=S)nc(NCc3cccnc3)c2cc1OC	.	/	/	.	45µM	/
O=C(NC(=S)N1CCCC1)c1ccc(Cl)cc1	/	/	/	.	.	/
Cc1ccc(NCC(=O)N/N=C/c2cccn2C)cc1	.	?	.	.	/	.
COC(=O)c1c(NC(=O)c2cc(=O)c3ccc(C)c(C)c3o2)sc2c1CCCC2	/	.	.	/	.	.
CCOC(=O)c1c(NC(=O)c2cc(-c3ccc(Cl)cc3)on2)sc(C)c1C	/	.	.	/	8.91µM	.
COc1cc(/C=C/C(=O)N2C(=O)c3cccc(N)c3C2=O)cc(OC)c1OC	.	?	?	.	.	.
COc1cc(NC(=O)C2CCCN(S(=O)(=O)c3ccc4c(c3)oc(=O)n4C)C2)c(C(=O)O)cc1OC (stereo not given)	/	.	.	/	.	.
COC(=O)c1cc2oc(C)cc2n1Cc1ccc(Br)cc1F	/	?	.	/	.	.
CCc1ccc(NC(=O)C(CC)Sc2nc3cc4c(cc3c(=O)n2Cc2ccco2)OCO4)cc1 (stereo not given)	.	.	.	45µM	.	.
COc1ccccc1N1CCN(C2CCC(C)CC2)CC1 (stereo not given)	.	/	/	.	?	/
CC1CCCN(C(=O)CN(C)S(=O)(=O)c2ccc3c(c2)c(=O)n(C)c(=O)n3C)C1 (stereo not given)	/	/	/	.	.[0.0925 µM]	/
CCOc1cc(/C=C(\C#N)C(=O)Nc2ccc(C)cc2)ccc1OCc1cc(=O)n2nc(CC)sc2n1	/	?	.	/	.	.

Assay outcomes: PubChem, National Center for Advancing Translational Sciences (NCATS)
